PubChem BioAssay (EPA / NIEHS)
“And” between values parts separate entries of the source, which are not always exact repeats. Equal values may be shown once. More than one record can exist for a structure, and the calls need not agree. The source made the active and inactive calls. The calls were made as follows: active = hit-call score of the fitted dose curve at least 0.9, where 1 is the maximum; inactive = score below 0.9.

Experiments:
[1] = APR_HepG2_CellCycleArrest_24hr: Apredica 24-hour HepG2 Assay for Cell Cycle Arrest (AID 2282905); conditions: imaging, actives raise or lower the signal;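 also: cell cycle arrest scored as ratio of 2N to 4N nuclear DNA content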
Method in brief: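 HepG2 cells were exposed to compounds at 0.39–200 uM (ten concentrations, duplicate) in 0.5% v/v DMSO for 24 hr. After formaldehyde fixation and Triton permeabilization, Hoechst 33342-stained nuclei were imaged at 20x; DNA content was quantified, with bidirectional fitting against DMSO.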

[2] = APR_HepG2_StressKinase_1hr: Apredica 1-hour HepG2 Assay for Stress Kinase (AID 2282906); conditions: HepG2 stress kinase (phospho-c-Jun) imaging, actives raise or lower the signal
Method in brief: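 HepG2 cells dosed 0.39-200 uM (0.5% DMSO) for 1 h, then formaldehyde-fixed. Stress kinase read by phospho-c-Jun immunofluorescence using high-content imaging; bidirectional fit vs DMSO.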

[3] = APR_HepG2_NuclearSize_24hr: Apredica 24-hour HepG2 Assay for Nuclear Size (AID 2282907); conditions: high-content imaging, actives raise or lower the signal
Method in brief: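 HepG2 human liver cells were exposed for 24 hr to compounds at 0.39–200 uM (ten concentrations, duplicate) in 0.5% v/v DMSO. They were then formaldehyde-fixed, Triton-permeabilized and Hoechst 33342-stained, and nuclear diameter was imaged at 20x. Bidirectional fits were made against DMSO.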

[4] = APR_HepG2_CellLoss_24hr: Apredica 24-hour HepG2 Assay for Cell Loss (AID 2282908); conditions: high-content imaging;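 as to AC50: fit in both directions so a hit may be cell loss or gain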
Method in brief: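 Compounds were tested at 0.39–200 uM in duplicate with 0.5% v/v DMSO final. Cells were then fixed in 3.7% formaldehyde, Hoechst 33342 nuclei were imaged at 20x by HCS, and cell number was fitted bidirectionally against DMSO.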

[5] = APR_HepG2_MicrotubuleCSK_24hr: Apredica 24-hour HepG2 Assay for Microtubule CSK Stabilty (AID 2282909); conditions: HepG2 microtubule cytoskeleton imaging, actives raise or lower the signal
Method in brief: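 HepG2 cells exposed 24 h to compounds at 0.39–200 uM (duplicate, 0.5% v/v DMSO final), then fixed, permeabilized and immunostained for alpha-tubulin with Hoechst 33342. Cytoskeleton imaged at 20x; bidirectional fit versus DMSO baseline.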

[6] = APR_HepG2_MitoticArrest_24hr: Apredica 24-hour HepG2 Assay for Mitotic Arrest (AID 2282910); conditions: high-content imaging, actives raise or lower the signal
Method in brief: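 HepG2 cells, 24 h exposure at 0.39-200 uM (10 concentrations, duplicate, 0.5% DMSO). Fixed, stained for phospho-histone H3 with Hoechst; imaged by high-content microscopy, bidirectional fit versus DMSO.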

[7] = APR_HepG2_MitoMembPot_24hr: Apredica 24-hour HepG2 Assay for Mitochondrial Membrane Potential (AID 2282911); conditions: imaging, actives raise or lower the signal
Method in brief: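 Cells are dosed for 24 hr across 0.39 to 200 uM with solvent held at 0.5% DMSO. They are then stained with 250 nM MitoTracker Red CMXRos for 30 min, fixed in 3.7% formaldehyde and imaged.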

[8] = APR_HepG2_MitoMass_24hr: Apredica 24-hour HepG2 Assay for Mitochondrial Mass (AID 2282912); conditions: high-content imaging, actives raise or lower the signal
Method in brief: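 Human HepG2 liver cells were exposed for 24 hr to compounds at 0.39–200 uM (duplicates, 0.5% v/v DMSO final). They were stained live with 250 nM MitoTracker Red CMXRos for 30 min, fixed in 3.7% formaldehyde, and imaged by HCS fluorescence; signals were fitted bidirectionally against DMSO.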

[9] = APR_HepG2_p53Act_24hr: Apredica 24-hour HepG2 Assay for p53 Activation (AID 2282913); conditions: high-content imaging, actives raise or lower the signal;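 also: p53 protein immunofluorescence averaged per cell in HepG2 with Hoechst nuclei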
Method in brief: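 Human HepG2 liver cells; 24 hr cpd treatment, 0.39–200 uM, 0.5% DMSO final. Fixed in 3.7% formaldehyde, permeabilized with 0.5% Triton X-100, stained with anti-p53/Cy5 plus Hoechst 33342. Six images per well at 20x; gain or loss vs DMSO.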

[10] = APR_HepG2_CellCycleArrest_72hr: Apredica 72-hour HepG2 Assay for Cell Cycle Arrest (AID 2282914); conditions: high-content imaging, actives raise or lower the signal
Method in brief: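 Read-out is Hoechst-stained nuclear DNA content measured by automated fluorescence imaging (20x, six images per well), fitted in both directions relative to DMSO. Human HepG2 liver cells received 0.39–200 uM compound for 72 hr at 0.5% v/v DMSO.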

[11] = APR_HepG2_CellLoss_72hr: Apredica 72-hour HepG2 Assay for Cell Loss (AID 2282915); conditions: high-content imaging
Method in brief: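 HepG2 cells exposed 72 h to compound at 0.39–200 uM (10 concentrations, duplicate) in 0.5% DMSO. Fixed with 3.7% formaldehyde and Hoechst 33342-stained. Imaged at 20x; nuclear count gives cell number, fitted bidirectionally versus DMSO.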

[12] = APR_HepG2_P-H2AX_72hr: Apredica 72-hour HepG2 Assay for H2AX Phosphorylation (AID 2282916); conditions: imaging, actives raise or lower the signal;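 also: phospho-histone H2A.x immunostain intensity per cell marking DNA damage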
Method in brief: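 HepG2 human liver cells were exposed for 72 hr to compounds at 0.39–200 uM (10 concentrations, duplicate per plate) in 0.5% v/v DMSO. Fixed, permeabilized cells were immunolabeled for phospho-histone H2A.x with Hoechst 33342 and imaged by HCS fluorescence; bidirectional fit versus DMSO.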

[13] = APR_HepG2_MitoMembPot_72hr: Apredica 72-hour HepG2 Assay for Mitochondrial Membrane Potential (AID 2282917); conditions: imaging, actives raise or lower the signal
Method in brief: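 HepG2 cells dosed 72 hr with compound at 0.39–200 uM in duplicate, 0.5% v/v DMSO final. Mitochondria stained with 250 nM MitoTracker Red CMXRos for 30 min before formaldehyde fixation, imaged by high-content fluorescence; bidirectional fit versus DMSO.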

[14] = APR_HepG2_MitoticArrest_72hr: Apredica 72-hour HepG2 Assay for Mitotic Arrest (AID 2282918); conditions: high-content imaging, actives raise or lower the signal
Method in brief: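 Read-out is phospho-histone H3 immunofluorescence with Hoechst nuclear segmentation, imaged at 20x. Human HepG2 liver cells received ten concentrations (0.39–200 uM, final DMSO 0.5% v/v) for 72 hr before fixation. Gain or loss of signal was fitted relative to DMSO.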

[15] = APR_HepG2_P-H2AX_24hr: Apredica 24-hour HepG2 Assay for H2AX Phosphorylation (AID 2282920); conditions: high-content imaging, actives raise or lower the signal
Method in brief: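 HepG2, 24 hr, cpd 0.39–200 uM (10 conc, duplicate), DMSO 0.5% v/v final. Fix 3.7% formaldehyde, Triton X-100 permeabilize, anti-phospho-H2A.x 1:200 + Hoechst 2 ug/mL. Imaged, bidirectional fit vs DMSO.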

[16] = APR_HepG2_StressKinase_72hr: Apredica 72-hour HepG2 Assay for Stress Kinase (AID 2282921); conditions: HepG2 stress kinase (phospho-c-Jun) imaging, actives raise or lower the signal
Method in brief: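 Cells were exposed for 72 h to ten concentrations (0.39–200 uM, duplicate) at 0.5% v/v DMSO final, then fixed with 3.7% formaldehyde, permeabilized and immunostained for phospho-c-Jun (Cy3 secondary) with Hoechst nuclear counterstain.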

[17] = APR_HepG2_StressKinase_24hr: Apredica 24-hour HepG2 Assay for Stress Kinase (AID 2282922); conditions: HepG2 stress kinase (phospho-c-Jun) imaging, actives raise or lower the signal
Method in brief: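 HepG2 cells exposed 24 h to 0.39–200 uM compound in duplicate (0.5% v/v DMSO final). Cells fixed in 3.7% formaldehyde, permeabilized and immunostained for phospho-c-Jun; read by high-content fluorescence imaging, fitted bidirectionally against DMSO.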

[18] = APR_HepG2_p53Act_72hr: Apredica 72-hour HepG2 Assay for p53 Activation (AID 2282923); conditions: high-content imaging, actives raise or lower the signal;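 also: average cellular p53 protein immunofluorescence intensity in HepG2 cells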
Method in brief: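 Cells were dosed for 72 hr with compounds at 0.39–200 uM in duplicate (final DMSO 0.5% v/v), then fixed in 3.7% formaldehyde, permeabilized with Triton X-100 and immunostained for p53 (Cy5) with Hoechst 33342 nuclear counterstain.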

[19] = APR_HepG2_MitoMass_72hr: Apredica 72-hour HepG2 Assay for Mitochondrial Mass (AID 2282924); conditions: high-content imaging, actives raise or lower the signal;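 also: MitoTracker Red CMXRos stain intensity per cell imaged as mitochondrial mass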
Method in brief: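 HepG2 cells dosed 72 hr at 0.39–200 uM (0.5% DMSO), in duplicate. MitoTracker Red CMXRos 250 nM loaded 30 min before formaldehyde fixation; high-content fluorescence imaging, bidirectional fit versus DMSO.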

[20] = APR_HepG2_MicrotubuleCSK_72hr: Apredica 72-hour HepG2 Assay for Microtubule CSK Stabilty (AID 2282919); conditions: HepG2 microtubule cytoskeleton, high-content imaging, actives raise or lower the signal
Method in brief: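 HepG2 cells were exposed 72 hr to compound at 0.39–200 uM in duplicate (0.5% DMSO final), then fixed and permeabilized. Alpha-tubulin immunofluorescence was imaged by high-content microscopy, with bidirectional fitting against DMSO and taxol as positive control.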

Measured: AC50

COC(=O)C(C)Oc1ccc(Oc2ccc(Cl)cc2Cl)cc1 (stereo not drawn)
inactive: [1] | [2] | [3] | [4] | [5] | [6] | [7] | [8] | [9] | [10] | [11] | [12] | [13] | [14] | [15] | [16] | [17] | [18] | [19]
active: [7] 129 µM

OC(c1ccc(Cl)cc1)(c1cncnc1)c1ccccc1Cl (stereo not drawn)
inactive: [1] | [2] | [3] | [8] | [9] | [10] | [12] | [13] | [14] | [15] | [16] | [17] | [18] | [19]
active: [4] 108 µM | [5] 84.9 µM | [6] 91.1 µM | [7] 31.5 µM | [11] 10.4 µM | [20] 167 µM

C=CCC1=C(C)C(OC(=O)C2C(C=C(C)C)C2(C)C)CC1=O (stereo not drawn)
inactive: [1] | [2] | [3] | [6] | [7] | [8] | [9] | [10] | [12] | [13] | [14] | [15] | [16] | [17] | [18] | [19]
active: [3] 53.2 µM | [4] 55.8 µM [middle of 4 runs] | [6] 35.4 µM and 43.3 µM and 46.9 µM | [7] 112 µM | [8] 29 µM and 48.5 µM and 56.1 µM | [9] 42 µM | [10] 34.4 µM | [11] 57.1 µM [middle of 4 runs] | [12] 53.8 µM and 47.5 µM | [14] 43.6 µM and 50 µM and 46 µM | [15] 38.1 µM | [16] 60.6 µM and 52.5 µM | [17] 32.4 µM | [18] 117 µM | [19] 66.4 µM

CCCN(CCC)c1c([N+](=O)[O-])cc(S(N)(=O)=O)cc1[N+](=O)[O-]
inactive: [1] | [2] | [3] | [6] | [7] | [8] | [10] | [11] | [12] | [13] | [14] | [15] | [16] | [17] | [19]
active: [1] 34.9 µM | [3] 68.3 µM and 117 µM | [6] 35.4 µM and 38.4 µM | [7] 31.6 µM and 117 µM and 110 µM | [8] 164 µM and 113 µM | [10] 27.2 µM and 57.9 µM and 34 µM | [11] 38.6 µM and 39.2 µM and 46.7 µM | [12] 128 µM and 34.6 µM | [14] 34 µM and 82.3 µM | [15] 31.7 µM and 35.9 µM | [16] 54.4 µM | [17] 116 µM | [19] 94.8 µM

O=C(O)c1nc(Cl)ccc1Cl
inactive: [1] | [2] | [3] | [4] | [6] | [7] | [8] | [9] | [10] | [11] | [12] | [13] | [14] | [20] | [15] | [16] | [17] | [18] | [19]
